# Bioassay records: PubChem, NMMLSC
# MEP2-GFP yeast: yeast TOR pathway MEP2-GFP modulation | S. cerevisiae MEP2-GFP strain, flow cytometry GFP, 3 h; 100% = DMSO control level | GFP response vs DMSO, % at 10 µM | 330,000 tested, 0.51% active;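 active = GFP response versus DMSO above a set limit, roughly screen mean plus 3 SD, cut at about 180% in these data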;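 note: median GFP fluorescence of the barcode-gated MEP2-GFP cells per well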
# AGP1-GFP MLPCN: alters AGP1-GFP fluorescence in TOR pathway yeast screen | S. cerevisiae AGP1-GFP multiplex flow cytometry, 3 h; GFP as percent of DMSO wells | GFP response vs DMSO, % at 10 µM | 320,000 tested, 0.02% active | AID 2066;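 active = GFP response relative to DMSO above a set limit, near screen average plus 3 SD, cut at about 150% in these data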;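 note: median GFP channel fluorescence of the gated AGP1 strain per well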
# VLA-4 inh: inhibition in a human VLA-4 binding assay | 330,000 tested, 0.2% active | AID 2557 | inhibition, % (about 7 µM as worked out from the volumes in the protocol) | P13612 | VLA-4 expressing cells, ligand binding flow cytometry; in the data active = inhibition above about 50%
# CIT2 TOR yeast: modulators of TOR pathway CIT2-GFP in S. cerevisiae | S. cerevisiae CIT2-GFP strain, flow cytometry, 3 h; 100 means same as DMSO wells | GFP response vs DMSO, % at 10 µM | 320,000 tested, 0.065% active;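 active = GFP response relative to DMSO above a set limit, near the screen mean plus 3 SD, cut at about 150% in these data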;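 note: ratio of well median GFP fluorescence to mean of DMSO wells on the plate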
# RPL19A-GFP yeast: alters RPL19A-GFP fluorescence in TOR pathway yeast screen. S. cerevisiae RPL19A-GFP strain, flow cytometry, 3 h; stronger effect = lower value. AID 2025. percent response vs DMSO, % at 10 µM. 330,000 tested, 0.3% active;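 active = percent response vs DMSO below 50%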;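 note: median channel GFP fluorescence of the barcoded RPL19A-GFP strain; ratio of sample median GFP to plate DMSO average so 100% = DMSO; lower means less RPL19A-GFP as with rapamycin TOR inhibition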
# LAP4-GFP MLPCN: modulators of TOR pathway LAP4-GFP in S. cerevisiae. S. cerevisiae LAP4-GFP multiplex, flow cytometry GFP, 3 h; median GFP as percent of DMSO wells. GFP response vs DMSO, % at 10 µM. 320,000 tested, 0.34% active. AID 2023;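 active = GFP response vs DMSO above a set limit, about the screen mean plus 3 SD, cut at about 150% in these data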
# VLA-4 allo CP: human VLA-4 allosteric modulation in cherry picked compounds. AID 2813. U937 cells, HUTS-21 LIBS mAb binding, flow cytometry; LDV ligand present at threefold Kd. shares compounds with VLA-4 inh. inhibition, % at 6.7 µM. 1,300 tested, 2% active; in the data active = inhibition above about 40%;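 note: 0% = ligand without compound and 100% = no ligand background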
# * marks the source's active call; other numbers are inactive results; nt = no result given; ! = a repeat was not active. Most compounds without a hit are left out; they make up all but 1.1% or so of the library.
SMILES,MEP2-GFP yeast,AGP1-GFP MLPCN,VLA-4 inh,CIT2 TOR yeast,RPL19A-GFP yeast,LAP4-GFP MLPCN,VLA-4 allo CP
Cc1nc([N+](=O)[O-])c(NCCO)n1Cc1ccccc1,103,100,54*,97,96,101,3
CCN(Cc1nc2ccccc2c(=O)[nH]1)C(=O)c1ccc(C)c(NC(=O)c2ccco2)c1,95,94,1,87,93,105,nt
Clc1cc(Br)ccc1NCc1cccnc1,100,98,9,101,101,100,nt
CCCCN1C(=O)C(O)(CC(=O)c2ccccc2OC)c2ccccc21 (configuration not stated),97,104,-4,109,100,98,nt
O=C(/C=C/c1ccc(O)c(O)c1)O[C@@H]1C[C@](O)(C(=O)O)C[C@@H](O)[C@H]1O,101,82,55*!,77,98,104,1
Fc1ccc2nc(Nc3nc4c(F)cccc4s3)sc2c1,101,98,53*,91,98,104,0
COc1cccc(-c2sc3ccc(OC)cc3c2-c2ccc(OCCN3CCOCC3)cc2)c1,96,91,19,91,95,111,7
Cc1ccc(-c2csc(N)n2)s1,93,105,0,105,101,111,nt
COc1cc(NC(=O)c2cc(S(=O)(=O)N3CCCCC3)ccc2N2CCOCC2)cc(OC)c1,101,110,0,90,99,108,3
Cc1cc(C)c(S(=O)(=O)c2ccc(F)cc2C)c(Cl)n1,106,105,44,100,106,95,-14
O=C(Cn1c(=O)oc2ccccc21)N1CCCC1,101,99,1,101,100,92,-3
CC(Sc1nnnn1C1CCCC1)C(=O)Nc1cccc(S(=O)(=O)N2CCOCC2)c1 (configuration not stated),102,102,6,106,100,101,nt
COc1ccc(CCNC(=S)N2CCC(C(N)=O)CC2)cc1,105,115,5,104,103,101,nt
Cc1ccc(S(=O)(=O)NCC(=O)NCCc2c[nH]c3ccccc23)cc1C,101,106,-5,104,97,103,nt
O=C(Oc1ccc(F)cc1C(=O)/C=C/c1cccs1)c1cccc([N+](=O)[O-])c1,94,94,50*,nt,99,102,41*
O=C1C(Cl)=C(N2CCCCCC2)C(=O)N1c1ccccc1,106,nt,19,107,108,104,nt
Cc1nc(N2CCN(Cc3ccc(Cl)cc3)CC2)c2oc3ccccc3c2n1,97,101,-3,90,97,106,nt
Cc1cccc(NC(=O)C2CCCN2C(=O)OCC(C)C)c1C (configuration not stated),104,107,10,106,101,100,nt
Nc1cc(Cl)ccc1C(=O)OCC(=O)N1CCCCCC1,106,94,14,99,101,105,-10
Cc1ccc(/C=N/Nc2nncc(-c3ccccc3)n2)o1,99,100,3,105,97,98,nt
Cn1cc(CN2CCC(CO)(CCCc3ccccc3)CC2)c(-c2ccccc2)n1,107,106,-7,105,100,109,nt
O=C1CCC(c2ccc3c(c2)CCC3)=NN1,106,100,53*,105,107,91,1
COc1ccc(CNC(=O)CN(C)S(=O)(=O)c2ccccc2)cc1,94,95,52*,98,97,99,1
Nc1nc2c(nc(Br)n2[C@@H]2O[C@@H]3COP(=O)(O)O[C@H]3[C@H]2O)c(=O)[nH]1,98,99,45,98,101,107,nt
COc1ccc(-n2nc3c(c2NC(=O)C(C)Oc2ccccc2)CS(=O)C3)cc1 (configuration not stated),106,101,-13,111,102,101,nt
SMILES,MEP2-GFP yeast,AGP1-GFP MLPCN,VLA-4 inh,CIT2 TOR yeast,RPL19A-GFP yeast,LAP4-GFP MLPCN,VLA-4 allo CP
Cc1cccc(C)c1NC(=O)c1nc(S(=O)(=O)Cc2ccccc2)ncc1Cl,112,72,9,101,94,84,nt
CCO[C@H]1OC(C(=O)N2CCN(Cc3ccccc3)CC2)=C[C@@H](C2CCCCC2)[C@@H]1CCCO,102,101,53*,98,99,94,0
COc1ccccc1S(=O)(=O)N1CCNC(=O)C1,101,104,1,98,99,106,nt
Cc1ccc(N(Cc2ccccc2)C(=O)c2cc(S(=O)(=O)N3CCOCC3)ccc2F)cc1,95,92,-41,97,98,88,nt
CCOc1ccc(C(=O)c2cc([N+](=O)[O-])ccc2N2CCOCC2)cc1,99,100,51*,85,102,96,49*
Cc1cccc(N(CC(=O)Nc2c(C)n(C)n(-c3ccccc3)c2=O)S(C)(=O)=O)c1,96,100,0,105,96,94,-4
CNC(=O)CSc1nc2c([nH]c3ccccc32)c(=O)n1CCOC,100,81,58*,80,98,90,2
O=P(Cc1cc[n+]([O-])cc1)(c1ccccc1)c1ccccc1,105,104,6,107,100,102,nt
O=C(CCS(=O)(=O)c1ccccc1)NC1CCCCC1,98,102,24,98,99,91,nt
CCCCOc1ccc(C(=O)OCC(=O)N2CCCCCC2)cc1,104,101,10,102,98,103,3
Clc1cc(CSc2ccccc2)nc(-c2ccccc2)n1,106,102,94*,100,95,105,5
O=S(=O)(/N=C(\c1ccccc1)N1CCOCC1)c1ccc(Cl)cc1,101,105,-1,104,102,94,nt
CCC(=O)c1cn(CC(=O)Nc2cccc(C)c2C)c2ccccc12,104,92,23,106,98,81,3
COc1ccc(-c2c(C(F)(F)F)oc3c(CN4CCN(C)CC4)c(O)ccc3c2=O)cc1,105,103,92*,101,96,99,2
Nc1cc(-c2ccc(Br)cc2)nn1S(=O)(=O)c1cccc2nsnc12,100,102,50*,103,100,100,0
O=C(Nc1ccccn1)C1CCN(C(=O)c2ccc(F)cc2)CC1,97,107,26,99,101,95,4
Cc1ccc(C(=O)NCCCN2CCOCC2)c(C)c1,103,105,5,105,100,100,nt
O=C(O)c1ccc(S(=O)(=O)c2ccc([N+](=O)[O-])cc2[N+](=O)[O-])cc1,105,98,4,115,102,91,nt
CCOc1ncccc1C(=O)Nc1cccc(-c2nnc3n2CCCCC3)c1,104,105,68*,105,106,106,0
